{"source": "the OligoGym collection", "data": [{"target": "NPC1L1", "assay": "pooled miR-30 sensor sort-seq; sequence = guide strand", "details": "shRNA", "values": [{"sequence": "TTGGGGTCCACCATCTTGCTTT", "sensor-assay potency score (higher = more potent)": -0.775}, {"sequence": "TTGGTGATCGACAGACTCGCTT", "sensor-assay potency score (higher = more potent)": 0.12}, {"sequence": "TTGTCAGCTGTGGAGACTCGGG", "sensor-assay potency score (higher = more potent)": -1.23}, {"sequence": "TTGATCTCGTCTTCCAGAGAGC", "sensor-assay potency score (higher = more potent)": -1.19}, {"sequence": "TTGTGATAGGCCATGAACCTGG", "sensor-assay potency score (higher = more potent)": -0.611}, {"sequence": "TTGTGTAAGGCTCACTCTGGGC", "sensor-assay potency score (higher = more potent)": -1.01}, {"sequence": "TTGTTGGGCAAGAAGTTGCTGA", "sensor-assay potency score (higher = more potent)": -0.757}, {"sequence": "TTGGAGAGTGTCATGAGGCTTC", "sensor-assay potency score (higher = more potent)": -0.0939}, {"sequence": "TTATGGAACTGCTCCACCGAGG", "sensor-assay potency score (higher = more potent)": -0.788}, {"sequence": "TTGATAGAACCTTCAAAGCTGT", "sensor-assay potency score (higher = more potent)": -0.451}, {"sequence": "TTGGAGTCCACCATCACTCGGC", "sensor-assay potency score (higher = more potent)": 0.203}, {"sequence": "TAAAACACATTGGTGATCGTGT", "sensor-assay potency score (higher = more potent)": 0.009}]}, {"target": "NPEPL1", "assay": "pooled miR-30 sensor sort-seq; sequence = guide strand", "details": "shRNA", "values": [{"sequence": "TCGCTCACCAGCATGCACCGGT", "sensor-assay potency score (higher = more potent)": -0.443}, {"sequence": "TCGCAGACCATCACAATGCAGC", "sensor-assay potency score (higher = more potent)": -1.2}, {"sequence": "TTCGCTAAGCACTGCAATGTGG", "sensor-assay potency score (higher = more potent)": -0.589}, {"sequence": "TAGAGGGGACAGCTGTCCGTGG", "sensor-assay potency score (higher = more potent)": -0.837}, {"sequence": "TCGGTGTTCATCTCATTGCAGG", "sensor-assay potency score (higher = more potent)": -1.16}, {"sequence": "TTCATGTCCGCCACAGCTGAGG", "sensor-assay potency score (higher = more potent)": -1.03}, {"sequence": "TTGATTTCCACCGTCTTCCCTG", "sensor-assay potency score (higher = more potent)": -0.0975}, {"sequence": "TTGTCTTTGAAACCCTGCTTGA", "sensor-assay potency score (higher = more potent)": -0.575}, {"sequence": "TTGCAAGCATAGGACACGCCAT", "sensor-assay potency score (higher = more potent)": -0.766}]}]}
